Data reported in PubChem BioAssay (NCI).
About 83,000 compounds went through this panel and 20% of them were active in at least one assay; those are over-represented in the sample as a whole.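 Activity criterion: percent growth below 10, measured after cells in 96-well plates were exposed to a single compound concentration for 48 hours.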 Activity calls are given as the source filed them.

Key:
Assay in all cases: NCI-60 one-dose screen, 48 h (100 = growth as untreated, 0 = no growth, -100 = all killed)
HOP-92 NSCLC = conditions: 10 µM unless noted
NCI-H522 lung = conditions: 10 µM unless noted
COLO 205 colon = conditions: 10 µM
K-562 leukemia = conditions: 10 µM unless noted
MALME-3M melanoma = conditions: 10 µM unless noted
SNB-19 CNS = conditions: 10 µM unless noted
U251 CNS = conditions: 10 µM unless noted
TK-10 renal = conditions: 10 µM unless noted
CCRF-CEM leukemia = conditions: 10 µM unless noted
SR leukemia = conditions: 10 µM
RPMI-8226 leukemia = conditions: 10 µM unless noted
OVCAR-4 ovarian = conditions: 10 µM unless noted
SK-OV-3 ovarian = conditions: 10 µM unless noted
OVCAR-3 ovarian = conditions: 10 µM unless noted
MCF7 breast = conditions: 10 µM unless noted
HCC-2998 colon = conditions: 10 µM unless noted
EKVX NSCLC = conditions: 10 µM unless noted
T-47D breast = conditions: 10 µM unless noted
BT-549 breast = conditions: 10 µM

Measured: growth

COc1ccc(C2SCC(=O)Nc3c2c(C)nn3-c2nc3ccc(C)cc3s2)cc1O (stereo unspecified)
active: NCI-H522 lung 1.68% | K-562 leukemia 9.45% | SR leukemia 9.81% | OVCAR-3 ovarian 5.66%
inactive: HOP-92 NSCLC 28.9% | COLO 205 colon 35.1% | MALME-3M melanoma 43.5% | SNB-19 CNS 53.8% | U251 CNS 31.3% | TK-10 renal 71.6% | CCRF-CEM leukemia 27.6% | RPMI-8226 leukemia 38.8% | OVCAR-4 ovarian 72.7% | SK-OV-3 ovarian 44.2% | MCF7 breast 15.4% | HCC-2998 colon 54.2%

c1ccc(CCN2CCCCC2Cc2ccccc2)cc1 (stereo unspecified)
inactive: HOP-92 NSCLC 100% | NCI-H522 lung 83.5% | K-562 leukemia 101% | MALME-3M melanoma 97.7% | U251 CNS 98.5% | EKVX NSCLC 93.4% | TK-10 renal 96.6% | CCRF-CEM leukemia 105% | SR leukemia 88.5% | OVCAR-4 ovarian 115% | SK-OV-3 ovarian 106% | OVCAR-3 ovarian 103% | T-47D breast 86.2% | MCF7 breast 96.1% | HCC-2998 colon 83.6%

O=C(c1cccs1)C1NO[N+]([O-])=C1c1cccs1 (stereo unspecified)
inactive: K-562 leukemia 37.4% | SNB-19 CNS 103% | U251 CNS 64% | EKVX NSCLC 102% | RPMI-8226 leukemia 14.1% | SK-OV-3 ovarian 118% | T-47D breast 26.3% | BT-549 breast 88.7% | MCF7 breast 81.8% | HCC-2998 colon 96.5%
active: HOP-92 NSCLC -35.9% | NCI-H522 lung -92.1% | COLO 205 colon 6.64% | MALME-3M melanoma -55.3% | TK-10 renal -46.8% | CCRF-CEM leukemia -40.3% | OVCAR-3 ovarian -10.4%

C/C(=C\C(=O)O[C@H]1[C@@H]2[C@H](C)CC[C@H]2[C@]2(C)O[C@@]1(C1CCCCC1)C[C@H]2OC(=O)CO)c1ccccc1
active: CCRF-CEM leukemia 7.86% | RPMI-8226 leukemia -28.7% | BT-549 breast -6.37% | MCF7 breast 3.04%
inactive: HOP-92 NSCLC 18.3% | NCI-H522 lung 20.3% | K-562 leukemia 23.2% | MALME-3M melanoma 64.4% | SNB-19 CNS 64.4% | U251 CNS 24.2% | EKVX NSCLC 48% | TK-10 renal 70.5% | OVCAR-4 ovarian 38.5% | SK-OV-3 ovarian 59.7% | OVCAR-3 ovarian 44.4% | HCC-2998 colon 25.9%

O=C(CCl)NCNC(=O)CCl
inactive: HOP-92 NSCLC 99.5% | COLO 205 colon 109% | K-562 leukemia 98.9% | MALME-3M melanoma 114% | SNB-19 CNS 108% | U251 CNS 87.9% | TK-10 renal 105% | SR leukemia 80.2% | RPMI-8226 leukemia 83% | OVCAR-4 ovarian 77.4% | SK-OV-3 ovarian 98.8% | OVCAR-3 ovarian 105% | T-47D breast 92.6% | BT-549 breast 86.7% | MCF7 breast 85.1% | HCC-2998 colon 111%

O=C1C=CC(=O)C2C1C1(Cl)C(Cl)=C(Cl)C2(Cl)C1(Cl)Cl (stereo unspecified)
inactive: HOP-92 NSCLC 15.7% | COLO 205 colon 74.7% | K-562 leukemia 29.2% | MALME-3M melanoma 49.2% | SNB-19 CNS 73.8% | U251 CNS 60.8% | EKVX NSCLC 41.3% | TK-10 renal 71.5% | CCRF-CEM leukemia 60.4% | RPMI-8226 leukemia 67.9% | OVCAR-4 ovarian 58.1% | SK-OV-3 ovarian 71% | OVCAR-3 ovarian 44.3% | T-47D breast 28% | BT-549 breast 36.4% | MCF7 breast 47%

CCN(CC)CCOc1c(C(C)C)cccc1C(C)C
inactive: HOP-92 NSCLC 106% | NCI-H522 lung 93.3% | K-562 leukemia 111% | MALME-3M melanoma 107% | U251 CNS 98.6% | EKVX NSCLC 96.5% | TK-10 renal 110% | CCRF-CEM leukemia 102% | OVCAR-4 ovarian 99.3% | SK-OV-3 ovarian 112% | OVCAR-3 ovarian 107% | T-47D breast 85.1% | BT-549 breast 123% | MCF7 breast 94.2% | HCC-2998 colon 102%

COc1cccc2c1C(=O)c1c(O)c3c(c(O)c1C2=O)CC(O)(/C(C)=N/NC(=O)CCC(=O)N/N=C(\C)C1(O)Cc2c(O)c4c(c(O)c2C(OC2CC(N)C(O)C(C)O2)C1)C(=O)c1c(OC)cccc1C4=O)CC3OC1CC(N)C(O)C(C)O1 (stereo unspecified)
active: HOP-92 NSCLC -40.3% [5 µM] | NCI-H522 lung -47% [5 µM] | K-562 leukemia -60.2% [5 µM] | MALME-3M melanoma -99.1% [5 µM] | SNB-19 CNS -20.9% [5 µM] | U251 CNS -27% [5 µM] | EKVX NSCLC -19.4% [5 µM] | TK-10 renal -43.1% [5 µM] | CCRF-CEM leukemia -25.2% [5 µM] | OVCAR-4 ovarian -13.5% [5 µM] | SK-OV-3 ovarian -31.4% [5 µM] | OVCAR-3 ovarian -47.3% [5 µM] | T-47D breast -24.2% [5 µM] | MCF7 breast 2.38% [5 µM] | HCC-2998 colon -94.5% [5 µM]
